# From the supplement of paper PMC12067093, “Discovery and optimisation of a covalent ligand for TRIM25 and its application to targeted protein ubiquitination” (Chemical Science, 2025)
# Targets with the largest changes are over-represented here; the source holds about 21,000 in all.
# Compound: CC1Cc2ccccc2N1C(=O)C1CCCN(C1)C(=O)CCl (mixture of isomers) [TRIM25 ligand 11 (diastereomer mixture)]
# Experiment: probe-labelled cysteine peptide fold change vs DMSO (competition) (log2 fold change); higher = less target engagement (more negative = stronger competition)
# Conditions: THP-1, incubation time: 4 h
# 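Further: competitive chemoproteomic profiling in live THP-1 cells with an iodoacetamide desthiobiotin (IA-DTB) probe, comparing probe-labelled peptide intensities in compound-treated cells against DMSO-treated controls.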
# UniProt Q00403, sequence (Q00403 whole entry, looked up): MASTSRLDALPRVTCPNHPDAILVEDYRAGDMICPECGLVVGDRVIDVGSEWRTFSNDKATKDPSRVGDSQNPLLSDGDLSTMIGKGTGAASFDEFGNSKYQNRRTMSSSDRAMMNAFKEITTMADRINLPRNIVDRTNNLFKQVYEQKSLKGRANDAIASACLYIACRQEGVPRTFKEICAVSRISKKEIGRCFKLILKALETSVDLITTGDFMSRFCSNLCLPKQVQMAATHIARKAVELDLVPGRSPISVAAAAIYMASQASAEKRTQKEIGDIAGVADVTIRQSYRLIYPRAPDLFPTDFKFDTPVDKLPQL
# UniProt P50440, sequence (P50440 whole entry, looked up): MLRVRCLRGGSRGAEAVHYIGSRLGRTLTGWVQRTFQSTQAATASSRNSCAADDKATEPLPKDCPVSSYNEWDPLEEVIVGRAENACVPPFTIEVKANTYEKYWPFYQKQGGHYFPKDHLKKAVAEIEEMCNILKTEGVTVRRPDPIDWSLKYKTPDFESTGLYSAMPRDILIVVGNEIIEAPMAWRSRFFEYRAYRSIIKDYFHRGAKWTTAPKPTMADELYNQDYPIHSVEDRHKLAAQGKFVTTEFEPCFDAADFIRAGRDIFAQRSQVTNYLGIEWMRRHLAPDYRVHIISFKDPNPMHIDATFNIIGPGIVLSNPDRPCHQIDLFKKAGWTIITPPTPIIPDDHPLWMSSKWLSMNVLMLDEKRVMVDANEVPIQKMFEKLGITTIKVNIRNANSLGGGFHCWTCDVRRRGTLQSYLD
# UniProt P04899, sequence (P04899 whole entry, looked up): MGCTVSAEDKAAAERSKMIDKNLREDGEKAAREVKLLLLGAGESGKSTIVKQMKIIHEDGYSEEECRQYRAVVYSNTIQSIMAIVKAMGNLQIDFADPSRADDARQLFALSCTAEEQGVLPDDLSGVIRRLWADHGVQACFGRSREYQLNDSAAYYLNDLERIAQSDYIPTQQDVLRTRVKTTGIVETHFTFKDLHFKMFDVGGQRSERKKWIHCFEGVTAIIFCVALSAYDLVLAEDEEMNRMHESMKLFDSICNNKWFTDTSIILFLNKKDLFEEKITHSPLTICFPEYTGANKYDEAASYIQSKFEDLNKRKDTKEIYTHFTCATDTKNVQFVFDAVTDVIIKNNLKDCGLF
# UniProt Q14C86, sequence (Q14C86 whole entry, looked up): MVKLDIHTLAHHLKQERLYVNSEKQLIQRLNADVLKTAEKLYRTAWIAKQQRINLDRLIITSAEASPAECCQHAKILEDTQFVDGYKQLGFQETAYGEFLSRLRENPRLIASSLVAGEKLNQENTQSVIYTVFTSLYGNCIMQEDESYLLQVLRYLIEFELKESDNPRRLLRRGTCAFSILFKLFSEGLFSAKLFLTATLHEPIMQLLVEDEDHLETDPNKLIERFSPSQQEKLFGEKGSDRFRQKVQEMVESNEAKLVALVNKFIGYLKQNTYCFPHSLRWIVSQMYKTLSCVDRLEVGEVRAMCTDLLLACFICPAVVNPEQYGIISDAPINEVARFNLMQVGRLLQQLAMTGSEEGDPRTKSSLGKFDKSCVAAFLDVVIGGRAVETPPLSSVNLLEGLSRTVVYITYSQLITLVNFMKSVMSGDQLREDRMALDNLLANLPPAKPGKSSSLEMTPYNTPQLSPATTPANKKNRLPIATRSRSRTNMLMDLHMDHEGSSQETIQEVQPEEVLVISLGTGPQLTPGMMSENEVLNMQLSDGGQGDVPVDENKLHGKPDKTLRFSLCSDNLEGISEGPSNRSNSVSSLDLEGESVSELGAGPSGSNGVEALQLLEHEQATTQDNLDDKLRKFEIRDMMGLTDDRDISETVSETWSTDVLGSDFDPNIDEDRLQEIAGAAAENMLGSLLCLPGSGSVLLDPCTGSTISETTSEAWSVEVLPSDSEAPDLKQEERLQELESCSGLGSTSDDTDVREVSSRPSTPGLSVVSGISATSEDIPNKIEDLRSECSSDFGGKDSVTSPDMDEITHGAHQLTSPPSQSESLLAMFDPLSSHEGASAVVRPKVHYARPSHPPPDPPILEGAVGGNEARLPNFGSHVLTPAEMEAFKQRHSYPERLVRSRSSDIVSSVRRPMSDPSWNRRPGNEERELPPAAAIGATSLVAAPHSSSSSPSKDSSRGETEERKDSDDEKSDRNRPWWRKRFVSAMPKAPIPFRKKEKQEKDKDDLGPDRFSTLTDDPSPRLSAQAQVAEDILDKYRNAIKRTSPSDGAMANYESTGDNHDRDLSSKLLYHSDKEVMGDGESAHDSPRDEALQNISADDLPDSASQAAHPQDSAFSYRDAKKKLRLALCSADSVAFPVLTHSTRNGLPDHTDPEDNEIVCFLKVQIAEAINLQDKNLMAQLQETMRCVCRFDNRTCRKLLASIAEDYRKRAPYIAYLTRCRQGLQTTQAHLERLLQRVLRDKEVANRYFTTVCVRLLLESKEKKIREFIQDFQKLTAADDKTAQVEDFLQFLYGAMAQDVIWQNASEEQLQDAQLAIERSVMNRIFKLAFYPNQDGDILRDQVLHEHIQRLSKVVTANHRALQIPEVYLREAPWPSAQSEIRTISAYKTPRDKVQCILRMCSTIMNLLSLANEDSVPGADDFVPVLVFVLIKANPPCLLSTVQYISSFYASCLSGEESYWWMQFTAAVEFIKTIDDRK
# UniProt P54652, sequence (P54652 whole entry, looked up): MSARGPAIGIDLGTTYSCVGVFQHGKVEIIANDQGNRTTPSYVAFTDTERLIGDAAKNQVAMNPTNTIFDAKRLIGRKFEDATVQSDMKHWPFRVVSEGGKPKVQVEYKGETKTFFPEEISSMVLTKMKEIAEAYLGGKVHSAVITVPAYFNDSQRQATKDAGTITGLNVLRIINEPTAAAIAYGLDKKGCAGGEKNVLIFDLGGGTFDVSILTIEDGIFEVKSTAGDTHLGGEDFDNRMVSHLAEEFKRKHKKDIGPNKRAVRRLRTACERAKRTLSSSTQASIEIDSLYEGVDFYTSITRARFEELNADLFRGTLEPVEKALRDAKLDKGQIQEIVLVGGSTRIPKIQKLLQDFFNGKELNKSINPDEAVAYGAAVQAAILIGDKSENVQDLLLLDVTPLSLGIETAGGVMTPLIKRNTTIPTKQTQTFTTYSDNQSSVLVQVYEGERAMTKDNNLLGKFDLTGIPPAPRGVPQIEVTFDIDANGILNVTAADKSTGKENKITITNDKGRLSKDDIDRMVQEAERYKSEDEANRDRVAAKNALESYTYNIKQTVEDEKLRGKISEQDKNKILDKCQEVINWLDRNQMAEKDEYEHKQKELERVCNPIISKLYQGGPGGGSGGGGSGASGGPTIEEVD
# UniProt P51858, sequence (P51858 whole entry, looked up): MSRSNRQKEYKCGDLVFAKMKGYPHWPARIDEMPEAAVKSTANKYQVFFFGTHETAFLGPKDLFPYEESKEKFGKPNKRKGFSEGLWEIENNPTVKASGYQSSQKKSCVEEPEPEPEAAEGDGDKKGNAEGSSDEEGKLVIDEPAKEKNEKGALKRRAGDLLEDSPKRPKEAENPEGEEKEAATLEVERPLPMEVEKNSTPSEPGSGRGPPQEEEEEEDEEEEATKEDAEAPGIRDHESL
# UniProt P50395, sequence (P50395 whole entry, looked up): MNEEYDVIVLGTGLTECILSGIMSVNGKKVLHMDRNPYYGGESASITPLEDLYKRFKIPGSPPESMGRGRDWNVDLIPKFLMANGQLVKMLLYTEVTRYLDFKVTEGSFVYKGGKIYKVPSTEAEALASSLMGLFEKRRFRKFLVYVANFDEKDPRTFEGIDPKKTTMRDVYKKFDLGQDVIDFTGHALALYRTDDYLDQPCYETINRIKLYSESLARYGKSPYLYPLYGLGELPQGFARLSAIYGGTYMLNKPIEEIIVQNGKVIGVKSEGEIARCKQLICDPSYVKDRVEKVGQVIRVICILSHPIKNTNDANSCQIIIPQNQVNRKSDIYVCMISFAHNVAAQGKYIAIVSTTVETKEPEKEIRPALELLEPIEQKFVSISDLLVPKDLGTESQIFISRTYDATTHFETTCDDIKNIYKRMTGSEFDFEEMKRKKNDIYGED
# UniProt P57678, sequence (P57678 whole entry, looked up): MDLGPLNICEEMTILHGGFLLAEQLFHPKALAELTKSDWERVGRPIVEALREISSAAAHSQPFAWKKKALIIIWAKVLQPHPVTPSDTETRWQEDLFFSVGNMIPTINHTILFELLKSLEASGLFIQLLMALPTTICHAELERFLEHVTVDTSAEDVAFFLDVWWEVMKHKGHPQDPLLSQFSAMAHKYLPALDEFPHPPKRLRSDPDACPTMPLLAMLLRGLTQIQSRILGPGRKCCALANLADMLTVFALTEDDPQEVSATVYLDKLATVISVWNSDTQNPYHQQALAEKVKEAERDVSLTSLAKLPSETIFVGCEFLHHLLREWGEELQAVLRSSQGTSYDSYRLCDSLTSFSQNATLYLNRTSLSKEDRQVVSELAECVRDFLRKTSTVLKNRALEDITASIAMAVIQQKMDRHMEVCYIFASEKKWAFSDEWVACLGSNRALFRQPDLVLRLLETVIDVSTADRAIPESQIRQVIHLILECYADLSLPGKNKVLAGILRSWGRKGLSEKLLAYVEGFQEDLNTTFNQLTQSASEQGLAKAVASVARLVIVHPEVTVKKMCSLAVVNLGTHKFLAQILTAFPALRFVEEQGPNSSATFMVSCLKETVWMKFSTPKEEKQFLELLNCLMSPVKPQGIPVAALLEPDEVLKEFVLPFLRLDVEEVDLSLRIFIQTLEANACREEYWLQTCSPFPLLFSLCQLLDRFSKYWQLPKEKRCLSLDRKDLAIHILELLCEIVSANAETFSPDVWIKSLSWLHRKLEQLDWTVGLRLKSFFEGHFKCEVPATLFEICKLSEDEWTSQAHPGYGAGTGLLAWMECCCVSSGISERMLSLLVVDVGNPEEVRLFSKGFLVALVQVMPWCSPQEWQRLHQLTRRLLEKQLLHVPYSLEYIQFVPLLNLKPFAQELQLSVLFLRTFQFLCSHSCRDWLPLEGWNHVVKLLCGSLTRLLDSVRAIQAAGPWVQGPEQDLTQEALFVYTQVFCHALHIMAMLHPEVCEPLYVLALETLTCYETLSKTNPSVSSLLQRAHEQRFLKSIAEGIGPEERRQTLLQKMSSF
Target,probe-labelled cysteine peptide fold change (10 µM),probe-labelled cysteine peptide fold change (50 µM)
GCLM_P48507_72_EFPDVLECTVSHAVEK (UniProt P48507),0.0379,0.0286
GNAI2_P04899_287_ITHSPLTICFPEYTGANKYDEAASYIQSK (UniProt P04899),-0.134,-0.103
GSTCD_Q8NEC7_571_EHMILCR (UniProt Q8NEC7),0.0436,0.126
GART_P22102_93_SAGVQCFGPTAEAAQLESSK (UniProt P22102),0.0151,-0.0827
HSPA2_P54652_191_GCAGGEK (UniProt P54652),-0.0761,-0.123
HMGCL_P35914_141_NINCSIEESFQR (UniProt P35914),0.0699,0.161
HSPBP1_Q9NZL4_269_GTLCSMGMVQQLVALVR (UniProt Q9NZL4),0.0217,0.156
GPT2_Q8TD30_281_CIEDVIHFAWEEK (UniProt Q8TD30),0.213,0.0432
HK2_P52789_133_GSGTQLFDHIAECLANFMDK (UniProt P52789),0.165,-0.083
GSDMD_P57764_268_CLHNFLTDGVPAEGAFTEDFQGLRAEVETISK (UniProt P57764),0.377,0.487
GTF3C3_Q9Y5Q9_810_GPCQESFYNLGR (UniProt Q9Y5Q9),0.136,0.284
HAT1_O14929_168_ADMTCR (UniProt O14929),0.0223,0.0285
GTPBP1_O00178_515_YQAMVHCGSIR (UniProt O00178),-0.0472,0.0726
GMPS_P49915_456_VICAEEPYICK (UniProt P49915),0.0291,0.0222
GATM_P50440_131_KAVAEIEEMCNILK (UniProt P50440),-0.271,-0.2
GCLC_P48506_295_GYVSDIDCR (UniProt P48506),0.0316,0.199
HSPA4_P34932_213_NVVFVDMGHSAYQVSVCAFNR (UniProt P34932),0.1,0.0909
GAPDH_P04406_247_VPTANVSVVDLTCRLEK (UniProt P04406),-0.778,-0.389
HADHA_P40939_97+110_PGCFIAGADINMLAACK (UniProt P40939),-0.0879,0.186
HNRNPM_P52272_676_DKFNECGHVLYADIK (UniProt P52272),-0.633,-0.474

Target,probe-labelled cysteine peptide fold change (10 µM),probe-labelled cysteine peptide fold change (50 µM)
HNRNPA3_P51991_64_WGTLTDCVVMRDPQTKR (UniProt P51991),-0.717,-0.524
GAPVD1_Q14C86_293_TLSCVDRLEVGEVR (UniProt Q14C86),0.185,0.128
GEMIN4_P57678_210_LRSDPDACPTMPLLAMLLR (UniProt P57678),-0.252,-0.0506
HADH_Q16836_211_ALGKHPVSCK (UniProt Q16836),-0.647,-0.601
HNRNPAB_Q99729_224_KFHTVSGSKCEIK (UniProt Q99729),-0.654,-0.0882
HGD_Q93099_180_MLVQPNEICVIQR (UniProt Q93099),0.479,0.382
GDI2_P50395_302_VICILSHPIK (UniProt P50395),-0.0268,-0.00641
HADHA_P40939_349_ALMGLYHGQVLCKK (UniProt P40939),-0.452,-0.365
GNAQ_P50148_144_SLWNDPGIQECYDR (UniProt P50148),-0.0686,-0.0854
GTF2B_Q00403_37_AGDMICPECGLVVGDR (UniProt Q00403),0.000693,0.073
GALNT1_Q10472_482_TDDLCLDVSK (UniProt Q10472),0.0604,0.00641
HSPA14_Q0VDF9_394_ENLLVEDSLMIECSAR (UniProt Q0VDF9),-0.368,-0.17
GCN1_Q92616_2136_LGTPDEQLEMANCQAVILSVEDDTGHR (UniProt Q92616),0.097,-0.0335
HPCAL1_P37235_185_LLQCDPSSASQF<|>HPCA_P84074_185_LLQCDPSSASQF (UniProt P84074+P37235),0.00885,-0.0604
HDGF_P51858_108_KSCVEEPEPEPEAAEGDGDKK (UniProt P51858),-0.541,-0.677
HARS_P12081_379_KVPCVGLSIGVER (UniProt P12081),-0.0416,-0.0375
GPATCH8_Q9UKJ3_795_HKGELPPSSCQR (UniProt Q9UKJ3),-0.186,-0.0452
GART_P22102_941_GSNAHEQALETGVTVTGCTVHFVAEDVDAGQIILQEAVPVKR (UniProt P22102),-0.0918,0.156
H2AFY_O75367_276_FVIHCNSPVWGADKCEELLEK (UniProt O75367),-0.321,-0.0894
